# Values joined by “and” are separate entries in the source; they are usually repeats but may differ in a detail not shown here. Equal values may be shown once. Results filed as inconclusive are left out. A call without a number means that no potency is given here. Some compounds were tested as several samples or in several runs, with calls that do not always agree. Active and inactive are the calls of the source. Unless noted, calls come from the whole dose curve; as a rule, active = well fitted cell-killing curve with a large enough effect in the repeat runs (not every such curve was filed as active); inconclusive = weak or mixed curves, or effect the other way; inactive = no such curve, though single readings can be large or run the other way.
# Biological target: Bile acid receptor (Homo sapiens) (UniProt Q96RI1)
# Assay: qHTS assay to identify small molecule antagonists of the farnesoid-X-receptor (FXR) signaling pathway (AID 743217; active = well fitted inhibition curve with a large enough effect in the signal ratio in the repeat runs, not every such curve was filed as active; the % refers to the signal ratio; note: potency is the fitted concentration of half-maximal effect)
# Details: HEK293T FXR-UAS-bla, beta-lactamase ratio, CDCA-stimulated, 16 h; series mostly up to 62.6 µM; activity change, negative = inhibition: at the top concentration
# Procedure, shortened: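 In this cell-based antagonist screen, inhibition of CDCA-driven (50 uM final) UAS-beta-lactamase expression in HEK 293T cells was measured by FRET fluorescence following 16 h compound exposure at 37 °C.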
# Chain of Bile acid receptor (Homo sapiens) (Q96RI1 whole entry, looked up): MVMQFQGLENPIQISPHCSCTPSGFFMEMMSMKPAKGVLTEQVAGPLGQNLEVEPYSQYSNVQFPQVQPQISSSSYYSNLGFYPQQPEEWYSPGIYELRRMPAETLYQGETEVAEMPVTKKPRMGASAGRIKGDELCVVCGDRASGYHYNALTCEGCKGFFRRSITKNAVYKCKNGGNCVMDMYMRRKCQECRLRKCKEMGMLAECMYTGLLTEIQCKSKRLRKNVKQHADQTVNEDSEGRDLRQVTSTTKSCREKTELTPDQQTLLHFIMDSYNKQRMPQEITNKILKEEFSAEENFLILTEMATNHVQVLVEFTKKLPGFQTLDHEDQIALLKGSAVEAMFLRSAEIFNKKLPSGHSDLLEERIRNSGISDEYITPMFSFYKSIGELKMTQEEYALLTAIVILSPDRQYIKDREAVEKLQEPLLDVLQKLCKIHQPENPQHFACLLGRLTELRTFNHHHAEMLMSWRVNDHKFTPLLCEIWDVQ
Compound,"activity change, negative = inhibition",Potency
CCN(N=O)C(N)=O,-3.21% (inactive),–
CC(C)c1ccc(CO)cc1,–,inactive
C#CCOS(=O)OC1CCCCC1Oc1ccc(C(C)(C)C)cc1 (centres undefined),12% (inactive),–
CCOP(=S)(OCC)O/N=C(\C#N)c1ccccc1,–,inactive
CCOc1cc(Oc2ccc(C(F)(F)F)cc2Cl)ccc1[N+](=O)[O-],-23% (inactive),–
NCc1cccnc1,–,inactive
NC(=S)Nc1ccccc1,–,inactive
Nc1c(Cl)cc([N+](=O)[O-])cc1Cl,–,inactive
N[C@@H](Cc1ccc(N(CCCl)CCCl)cc1)C(=O)O,-26.1% (inactive),–
CCCCCc1cc(O)cc(O)c1,–,inactive
ClC1C(Cl)C(Cl)C(Cl)C(Cl)C1Cl (centres undefined),–,inactive
C=C(C)C(=O)OCC1CO1 (centres undefined),–,inactive
C=C(C)[C@H]1Cc2c(ccc3c2O[C@@H]2COc4cc(OC)c(OC)cc4[C@@H]2C3=O)O1,–,0.75 µM (active)
CCCCCCCCOC(=O)c1ccccc1C(=O)OCCCCCCCC,–,inactive
c1nc[nH]n1,–,inactive

# Tested on: not listed separately
# Assay: qHTS assay to identify small molecule agonists of the farnesoid-X-receptor (FXR) signaling pathway - cell viability counter screen (AID 743218; active = well fitted cell-killing curve with a large enough effect in the repeat runs; note: nearly all actives have a fitted effect of over 45% in size; note: potency is the fitted concentration of half-maximal effect)
# Details: FXR-bla HEK293T viability, CellTiter-Glo luminescence, 16 h; series mostly up to 62.6 µM; viability change, negative = cytotoxic: at the top concentration
# Procedure, shortened: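 After 16 h at 37 C with test compounds, FXR-bla HEK 293T cells were given LiveBLAzer B/G substrate for 2 h at RT and then CellTiter-Glo; luminescence was taken after 30 min.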
Compound,"viability change, negative = cytotoxic",Potency
CN(C)c1ccc(C(=O)c2ccc(N(C)C)cc2)cc1,9.99% (inactive),–
CCN(N=O)C(N)=O,6.05% (inactive),–
Cc1c(COC(=O)[C@@H]2[C@H](/C=C(\Cl)C(F)(F)F)C2(C)C)cccc1-c1ccccc1,-2.41% (inactive),–
CC(C)c1ccc(CO)cc1,–,inactive
O=[N+]([O-])c1c(Cl)c(Cl)c(Cl)c(Cl)c1Cl,-18.1% (inactive),–
CC(C)C(=O)OCC(C)(C)C(OC(=O)C(C)C)C(C)C (centres undefined),4.03% (inactive),–
C#CCOS(=O)OC1CCCCC1Oc1ccc(C(C)(C)C)cc1 (centres undefined),–,inactive
CCOc1cc(C=O)ccc1O,–,inactive
COc1ccc(C(CN(C)C)C2(O)CCCCC2)cc1 (centres undefined),–,inactive
CCOP(=S)(OCC)O/N=C(\C#N)c1ccccc1,–,inactive
COC(=O)c1sccc1S(=O)(=O)NC(=O)Nc1nc(C)nc(OC)n1,-9.25% (inactive),–
NNC(=S)NN,–,inactive
NCc1cccnc1,–,inactive
NC(=S)Nc1ccccc1,–,inactive
O=P(Oc1ccccc1)(Oc1ccccc1)Oc1ccccc1,–,inactive
Nc1c(Cl)cc([N+](=O)[O-])cc1Cl,–,2.75 µM (active)
CC(C)(c1cc(Cl)c(O)c(Cl)c1)c1cc(Cl)c(O)c(Cl)c1,-35.1% (inactive),–
CC(C)Oc1cc(-n2nc(C(C)(C)C)oc2=O)c(Cl)cc1Cl,–,inactive and 38.9 µM (active)
CCCCCCOC(=O)c1ccccc1C(=O)OCCCCCC,-12.8% (inactive),–

Compound,"viability change, negative = cytotoxic",Potency
O=Cc1ccco1,–,inactive
N[C@@H](Cc1ccc(N(CCCl)CCCl)cc1)C(=O)O,–,inactive
Oc1cc(Cl)ccc1Oc1ccc(Cl)cc1Cl,–,42.1 µM (active)
Nc1ccc(Cl)cc1N,-0.406% [at 81.1 µM] (inactive),–
CCCCCc1cc(O)cc(O)c1,–,inactive
ClC1C(Cl)C(Cl)C(Cl)C(Cl)C1Cl (centres undefined),–,inactive
C=C(C)C(=O)OCC1CO1 (centres undefined),–,inactive
O=C(CCl)c1ccccc1,14.4% [at 81.1 µM] (inactive),–
C=C(C)[C@H]1Cc2c(ccc3c2O[C@@H]2COc4cc(OC)c(OC)cc4[C@@H]2C3=O)O1,–,inactive
CCC(=O)O[C@H]1CC[C@H]2[C@@H]3CCC4=CC(=O)CC[C@]4(C)[C@H]3CC[C@]12C,–,54.9 µM (active) and inactive
CCCCCCCCOC(=O)c1ccccc1C(=O)OCCCCCCCC,–,inactive
CCCCC(CC)COC(=O)c1ccc(C(=O)OCC(CC)CCCC)c(C(=O)OCC(CC)CCCC)c1 (centres undefined),–,inactive
Nc1ccncc1,–,inactive
CC(C)(C)c1ccccc1O,0.525% (inactive),–
c1nc[nH]n1,–,inactive
Nn1cnnc1,1.98% (inactive),–
Cc1ccccc1[N+](=O)[O-],–,inactive
O=S(=O)(Oc1ccc(Cl)cc1)c1ccc(Cl)cc1,-0.836% (inactive),–

# Biological target: Bile acid receptor (Homo sapiens) (UniProt Q96RI1)
# Assay: qHTS assay to identify small molecule agonists of the farnesoid-X-receptor (FXR) signaling pathway (AID 743220; active = well fitted activation curve with a large enough effect in the signal ratio in the repeat runs, not every such curve was filed as active; the % refers to the signal ratio)
# Details: HEK293T FXR-UAS-bla, beta-lactamase FRET ratio, 16 h; series mostly up to 62.6 µM; activation: at the top concentration
# Procedure, shortened: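 Beta-lactamase reporter under UAS control in GeneBLAzer FXR HEK 293T cells (5000/well) measured with LiveBLAzer FRET substrate after 2 h at room temperature. Compound exposure lasted 16 h at 37C.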
Compound,activation,outcome
CN(C)c1ccc(C(=O)c2ccc(N(C)C)cc2)cc1,-1.35% (inactive),–
CCN(N=O)C(N)=O,–,inactive
Cc1c(COC(=O)[C@@H]2[C@H](/C=C(\Cl)C(F)(F)F)C2(C)C)cccc1-c1ccccc1,-0.898% (inactive),–
CC(C)c1ccc(CO)cc1,–,inactive
C#CCOS(=O)OC1CCCCC1Oc1ccc(C(C)(C)C)cc1 (centres undefined),-0.0103% (inactive),–
CCOP(=S)(OCC)O/N=C(\C#N)c1ccccc1,–,inactive
CCOc1cc(Oc2ccc(C(F)(F)F)cc2Cl)ccc1[N+](=O)[O-],–,inactive
NCc1cccnc1,–,inactive
NC(=S)Nc1ccccc1,–,inactive
O=P(Oc1ccccc1)(Oc1ccccc1)Oc1ccccc1,–,inactive
Nc1c(Cl)cc([N+](=O)[O-])cc1Cl,-1.67% [at 81.1 µM] (inactive),–
CC(C)Oc1cc(-n2nc(C(C)(C)C)oc2=O)c(Cl)cc1Cl,3.4% (inactive),–
N[C@@H](Cc1ccc(N(CCCl)CCCl)cc1)C(=O)O,–,inactive
CCCCCc1cc(O)cc(O)c1,2.6% [at 81.1 µM] (inactive),–
ClC1C(Cl)C(Cl)C(Cl)C(Cl)C1Cl (centres undefined),–,inactive
C=C(C)C(=O)OCC1CO1 (centres undefined),–,inactive
C=C(C)[C@H]1Cc2c(ccc3c2O[C@@H]2COc4cc(OC)c(OC)cc4[C@@H]2C3=O)O1,–,inactive
CCCCCCCCOC(=O)c1ccccc1C(=O)OCCCCCCCC,–,inactive
c1nc[nH]n1,–,inactive

# Tested on: not listed separately
# Assay: qHTS assay to identify small molecule antagonists of the farnesoid-X-receptor (FXR) signaling pathway - cell viability counter screen (AID 743221); note: nearly all actives have a fitted effect of over 50% in size; note: potency is the fitted concentration of half-maximal effect
# Details: FXR-bla HEK293T viability, CellTiter-Glo luminescence, 16 h; series mostly up to 62.6 µM; activity change, negative = cytotoxicity: at the top concentration
# Procedure, shortened: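 Cytotoxicity counter screen run in the FXR-bla reporter wells: HEK 293T cells exposed to compound with 50 uM (final) chenodeoxycholic acid for 16 h, 37 C, then viability measured by CellTiter-Glo luminescence after 30 min, room temperature.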
Compound,Potency,"activity change, negative = cytotoxicity"
CN(C)c1ccc(C(=O)c2ccc(N(C)C)cc2)cc1,inactive,–
CCN(N=O)C(N)=O,inactive,–
Cc1c(COC(=O)[C@@H]2[C@H](/C=C(\Cl)C(F)(F)F)C2(C)C)cccc1-c1ccccc1,inactive,–
CC(C)c1ccc(CO)cc1,inactive,–
O=[N+]([O-])c1c(Cl)c(Cl)c(Cl)c(Cl)c1Cl,–,0.0249% (inactive)
CC(C)C(=O)OCC(C)(C)C(OC(=O)C(C)C)C(C)C (centres undefined),inactive,–
C#CCOS(=O)OC1CCCCC1Oc1ccc(C(C)(C)C)cc1 (centres undefined),inactive,–
CCOc1cc(C=O)ccc1O,inactive,–
COc1ccc(C(CN(C)C)C2(O)CCCCC2)cc1 (centres undefined),inactive,–
CCOP(=S)(OCC)O/N=C(\C#N)c1ccccc1,inactive,–
COC(=O)c1sccc1S(=O)(=O)NC(=O)Nc1nc(C)nc(OC)n1,inactive,–
NNC(=S)NN,inactive,–
CCOc1cc(Oc2ccc(C(F)(F)F)cc2Cl)ccc1[N+](=O)[O-],inactive,–
NCc1cccnc1,inactive,–
NC(=S)Nc1ccccc1,inactive,–
O=P(Oc1ccccc1)(Oc1ccccc1)Oc1ccccc1,inactive,–
Nc1c(Cl)cc([N+](=O)[O-])cc1Cl,inactive and 4.36 µM (active),–
CC(C)(c1cc(Cl)c(O)c(Cl)c1)c1cc(Cl)c(O)c(Cl)c1,inactive,–
CC(C)Oc1cc(-n2nc(C(C)(C)C)oc2=O)c(Cl)cc1Cl,inactive and 49 µM (active),–

Compound,Potency,"activity change, negative = cytotoxicity"
CCCCCCOC(=O)c1ccccc1C(=O)OCCCCCC,inactive,–
O=Cc1ccco1,inactive,–
N[C@@H](Cc1ccc(N(CCCl)CCCl)cc1)C(=O)O,inactive,–
Oc1cc(Cl)ccc1Oc1ccc(Cl)cc1Cl,56.2 µM (active),–
Nc1ccc(Cl)cc1N,–,5.88% [at 81.1 µM] (inactive)
CCCCCc1cc(O)cc(O)c1,inactive,–
ClC1C(Cl)C(Cl)C(Cl)C(Cl)C1Cl (centres undefined),inactive,–
C=C(C)C(=O)OCC1CO1 (centres undefined),–,-4.94% (inactive)
O=C(CCl)c1ccccc1,inactive,–
C=C(C)[C@H]1Cc2c(ccc3c2O[C@@H]2COc4cc(OC)c(OC)cc4[C@@H]2C3=O)O1,inactive,–
CCC(=O)O[C@H]1CC[C@H]2[C@@H]3CCC4=CC(=O)CC[C@]4(C)[C@H]3CC[C@]12C,–,0.773% (inactive)
CCCCCCCCOC(=O)c1ccccc1C(=O)OCCCCCCCC,inactive,–
CCCCC(CC)COC(=O)c1ccc(C(=O)OCC(CC)CCCC)c(C(=O)OCC(CC)CCCC)c1 (centres undefined),inactive,–
Nc1ccncc1,inactive,–
CC(C)(C)c1ccccc1O,inactive,–
c1nc[nH]n1,inactive,–
Nn1cnnc1,inactive,–
Cc1ccccc1[N+](=O)[O-],inactive,–
O=S(=O)(Oc1ccc(Cl)cc1)c1ccc(Cl)cc1,inactive,–
